Only some compounds are listed: those with a hit (about 27% of all), similar ones and a draw of the others.
CYP2C9 inh: blockers of cytochrome P450 2C9 activity – biochemical, luminescence, ADME assay, primary screen. P11712. CYP2C9 Supersomes, luciferin-H conversion. inhibition, % at 5 µM. 96,000 tested, 20% active. AID 777, 2007;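 active = blocking of liver enzyme CYP2C9 beyond about 50% at 5 µM, limit read from the data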
EphB4 antag: EphB4-ephrin-B2 interaction antagonists, primary screen, biochemical, TNYL-RAW peptide probe, fluorescence polarization; EphB4 LBD / TNYL-RAW-Alexa532 peptide; inhibition, % at 7 µM; AID 720, 2007; Ephrin type-B receptor 4 (Homo sapiens), P54760; 97,000 tested, 0.15% active;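 active = inhibition above the screen-wide mean inhibition plus 3 SD, cut at about 15% in these data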;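 also: 0% = DMSO wells and 100% = excess unlabeled TNYL-RAW peptide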
Target sequence (P54760 whole entry, looked up, the tested form may be a part): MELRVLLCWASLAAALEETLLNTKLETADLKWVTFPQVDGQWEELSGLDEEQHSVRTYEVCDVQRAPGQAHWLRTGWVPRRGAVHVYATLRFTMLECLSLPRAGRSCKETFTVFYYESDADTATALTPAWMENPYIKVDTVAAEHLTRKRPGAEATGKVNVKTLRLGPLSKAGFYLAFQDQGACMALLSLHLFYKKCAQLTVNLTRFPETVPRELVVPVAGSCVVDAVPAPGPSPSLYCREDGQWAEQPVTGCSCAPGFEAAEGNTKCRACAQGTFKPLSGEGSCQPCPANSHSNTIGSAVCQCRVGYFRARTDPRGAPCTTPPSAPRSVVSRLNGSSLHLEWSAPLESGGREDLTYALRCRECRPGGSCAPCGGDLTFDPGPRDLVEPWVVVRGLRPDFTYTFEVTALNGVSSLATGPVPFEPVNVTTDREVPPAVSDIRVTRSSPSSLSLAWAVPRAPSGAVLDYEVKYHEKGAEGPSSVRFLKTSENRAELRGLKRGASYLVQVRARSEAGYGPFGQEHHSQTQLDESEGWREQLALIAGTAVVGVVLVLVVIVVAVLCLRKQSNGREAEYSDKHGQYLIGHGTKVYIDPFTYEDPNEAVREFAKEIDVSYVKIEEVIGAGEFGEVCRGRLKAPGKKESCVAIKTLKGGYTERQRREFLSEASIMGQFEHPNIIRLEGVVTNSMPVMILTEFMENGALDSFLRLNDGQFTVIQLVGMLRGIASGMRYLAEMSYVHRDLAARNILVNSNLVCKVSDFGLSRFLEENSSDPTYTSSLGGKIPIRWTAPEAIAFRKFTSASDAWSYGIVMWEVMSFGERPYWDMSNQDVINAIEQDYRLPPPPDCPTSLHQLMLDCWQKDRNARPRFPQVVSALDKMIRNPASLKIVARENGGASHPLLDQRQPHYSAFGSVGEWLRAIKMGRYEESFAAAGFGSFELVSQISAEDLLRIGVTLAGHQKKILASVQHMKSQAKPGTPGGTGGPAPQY
CYP2C9 activ: human CYP2C9 activators, primary screen, biochemical, luminescence | AID 1024, 2008 | 96,000 tested, 1.4% active | activation factor at 5 µM | recombinant CYP2C9, luciferin-H conversion; active compounds read high; factor 1 = untreated enzyme, 0 = blocked;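 active = activation factor of 2 or more for CYP2C9 at a 5 µM dose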;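 also: 0 = sulfaphenazole-blocked wells and 1 = vehicle-only wells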
CYP2C19 activ: human CYP2C19 activators, primary screen, biochemical, luminescence. activation factor at 5 µM. recombinant CYP2C19, luciferin-H EGE luminescence; active compounds read high; 0 = fully inhibited enzyme, 1 = untreated enzyme. AID 1025, 2008. Cytochrome P450 2C19 (Homo sapiens), P33261. 96,000 tested, under 10 active;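 active = activation factor of at least 2 at 5 µM in the primary screen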;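 also: 0 = wells with 2.5 mM tranylcypromine and 1 = vehicle-only wells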
CYP2C19 inhib: blockers of cytochrome P450 2C19 activity – biochemical, luminescence, ADME assay, primary screen. P33261. CYP2C19 Supersomes, luciferin-H EGE luminescence, 30 min. inhibition, % at 5 µM. 96,000 tested, 21% active;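 active = CYP2C19 inhibition above a set limit at 5 µM in the primary screen, cut at about 50% in these data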;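 also: plate controls were negative control wells for no effect and 2.5 mM tranylcypromine positive control for full effect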
* hit, by the source's call; / = no result given.

SMILES	CYP2C9 inh	EphB4 antag	CYP2C9 activ	CYP2C19 activ	CYP2C19 inhib
CCOC(=O)CCNCC1COc2ccccc2O1 (configuration not stated)	1.8	-7.1	1	0.3	74.8*
CC1(C)CC(=O)C2=C(C1)Nc1cc3c(cc1C2c1ccc2c(c1)OCO2)OCO3 (configuration not stated)	76.3*	8.6	0.2	0.5	47.9
CCOC(=O)CN1CC23C=CC(O2)C(C(=O)NCCc2ccccc2)C3C1=O (configuration not stated)	-3.8	2.6	1	1.1	-9.0
COC(=O)CCC(=O)Nc1ccc(Br)cc1	38.1	1.6	0.6	0.3	65.3*
Clc1ccc(Cn2c(-c3cccnc3Cl)nc3ccccc32)cc1	64.6*	0.8	0.4	0.2	81.6*
Cc1c(C(=O)O)sc2nc3n(c(=O)c12)CCCCC3	-6.7	5.2	1.1	0.9	8.1
Clc1cccc(COn2c(-c3ccc(Cl)cc3Cl)nc3ncccc32)c1	91.2*	2.2	0.1	0.1	93.5*
COc1ccccc1C1C(C#N)=C(N)Oc2cc(C)n(CCCn3ccnc3)c(=O)c21 (configuration not stated)	100.0*	1.9	0	0.1	90.0*
COc1cc(-c2nnc(SCc3c(F)cccc3Cl)o2)cc(OC)c1OC	58.1*	-3.2	0.4	0.6	39.9
COc1ccccc1/C=C/C(=O)c1cc(Br)ccc1OC(=O)c1ccco1	/	1.4	/	/	/
COc1ccc(OC)c(NC(=O)CSc2ccc3ccccc3c2)c1	-29.2	-6.0	1.3	0.7	31.6
CCc1ccc(NC(=O)CCn2c(=O)oc3ccccc32)cc1	57.6*	4.3	0.4	0.8	23.5
Nc1c(-c2ccccc2)cnc2ncnn12	8.9	3.4	0.9	1	-2.0
COc1ccc(/C(O)=C2/C(=O)C(=O)N(CCN3CCOCC3)C2c2ccc(C)cc2)cc1 (configuration not stated)	23.9	0.3	0.8	0.9	5.4
Cc1nn(C)cc1NC(=O)CCSc1nc(-c2ccco2)cc(C(F)(F)F)n1	29.6	-6.2	0.7	0.7	28.9
COc1cccc(C2CC(c3ccccc3)Nc3ncnn32)c1 (configuration not stated)	43.5	-3.5	0.6	0.1	94.7*
Cc1ccc(Nc2nc(N)nc(CN3CCN(Cc4ccc5c(c4)OCO5)CC3)n2)c(C)c1	38.5	4.3	0.6	0.5	51.5*
COc1nc(N)nc(NC23CC4CC(CC(C4)C2)C3)n1	43.2	-8.6	0.6	0.8	17.2
O=Cc1ccc(OC(=O)C2CC(=O)N(c3ccc(F)cc3)C2)cc1 (configuration not stated)	-1.4	-1.2	1	1	-4.7
c1ccc(-n2c(SCc3ccncc3)nnc2-c2ccco2)cc1	76.5*	2.5	0.2	0.4	59.0*
COc1ccccc1Cn1c(-c2ccccc2OC)nc2ccccc21	-6.5	-5.5	1.1	1.3	-29.4
COCCN(C(=O)CCCC(=O)Nc1ccccn1)C(C(=O)NC1CCCCC1)c1ccc(C)cc1 (configuration not stated)	56.3*	5.8	0.4	0.4	64.1*
O=C1CC(=C2c3ccccc3-c3ccccc32)C(=O)N1CCN1CCN(c2cccc(Cl)c2)CC1	/	-3.1	/	/	/
Cc1nn(C)c(C)c1S(=O)(=O)N(CC(=O)N1CCc2ccccc21)c1ccc(C(C)C)cc1	74.4*	-0.4	0.3	0.4	58.6*
CCN(CC)CCN1C(=O)C(=O)/C(=C(/O)c2ccc(OC)cc2)C1c1ccco1 (configuration not stated)	-1.5	-0.1	1	1.1	-8.3
SMILES	CYP2C9 inh	EphB4 antag	CYP2C9 activ	CYP2C19 activ	CYP2C19 inhib
O=C(O)c1cc2c(ccc3ccccc32)[nH]1	-7.9	-4.0	1.1	1.1	-9.9
COc1ccc(CNC(=O)CN2C(=O)C(C)N(c3ccc(C)cc3)C2=O)cc1 (configuration not stated)	77.5*	3.4	0.2	0.1	93.9*
CC(NS(=O)(=O)c1ccc(Cl)cc1)C(c1cccs1)N1CCN(C)CC1 (configuration not stated)	/	2.1	/	/	/
COc1ccc(C2C(C#N)=C(N)Oc3cc(C)n(Cc4ccco4)c(=O)c32)cc1 (configuration not stated)	68.3*	-4.8	0.3	0.8	16.8
O=C(Nc1ccccc1-c1nc2ccccc2[nH]1)c1ccc(S(=O)(=O)N2CCCCC2)cc1	8.8	-9.9	0.9	1	4.3
CN(C)c1ccc(/C(=N\O)C(F)(F)F)cc1	15.2	0.7	0.8	0.6	35.5
CC(C)CCNS(=O)(=O)c1ccc(-c2ccc(S(=O)(=O)NCCC(C)C)cc2)cc1	-8.0	1.8	1.1	1	2.1
CCOCCCNS(=O)(=O)c1ccc(Br)cc1	-34.6	-6.3	1.3	0.1	89.8*
CCOC(=O)c1cnc2c(C)cccc2c1NCc1ccco1	49.3	-3.8	0.5	0.5	47.2
C=CCn1c(SCc2c(Cl)cccc2Cl)nnc1-c1cccnc1	34.9	-0.8	0.7	0.5	53.7*
CCCCNc1nc(-c2ccccc2)nc(-n2ccnc2)n1	85.2*	-2.7	0.1	0.1	85.7*
C/C(=N/NS(=O)(=O)c1ccc(C)cc1)c1cccc(NC(=O)c2cccc(Cl)c2)c1	3.1	-0.2	1	1	-2.8
O=C(NCc1nc2ccccc2[nH]1)c1cccs1	17.1	0.7	0.8	0.5	46.8
Cc1ccc(N(CC(=O)NC2CCC(C)CC2)S(=O)(=O)c2cccnc2)cc1 (configuration not stated)	26.1	-2.8	0.7	0.5	49.4
COc1ccc(Cl)cc1NC(=O)c1cnc2sccn2c1=O	-111.8	/	2.1*	1	1.5
COc1ccc(S(=O)(=O)Nc2ccccn2)c(C)c1C	-86.9	4.4	1.9	0.8	16.6
COc1ccc(NC(=O)N2CCOCC2)cc1OC	1.5	2.8	1	1	-3.6
CC1=C(C(=O)OC2CCCC2)C(c2ccc(C)o2)C2=C(CC(c3cccs3)CC2=O)N1 (configuration not stated)	71.7*	0.2	0.3	0.9	14.2
O=C(Nc1ccnc(-c2cccnc2)n1)c1cccc(Cl)c1Cl	24.2	0.4	0.8	0.5	51.0*
Cc1cc(=O)oc2cc(OCC(=O)NCCc3nc4ccccc4[nH]3)ccc12	46.4	7.6	0.5	0.8	24.1
O=C(O)CCc1ccc(-c2ccc(F)cc2)n1CC(=O)O	-16.0	-12.4	1.2	1.2	-16.9
NC(=O)c1ccc(C(F)(F)F)n(Cc2ccc(Cl)cc2)c1=O	22.4	-5.9	0.8	0.5	50.8*
O=c1cccccc1NCc1ccccc1	16.0	12.6	0.8	0.9	10.8
COc1ccc(CC(=O)Nc2oc(-c3ccccc3)c(-c3ccccc3)c2C#N)cc1OC	/	1.2	/	/	/
Cc1nn(C)c(C)c1S(=O)(=O)Nc1ccc2c(c1)OCO2	4.1	-1.6	1	0.2	80.8*
O=C(CN1C(=O)CSc2ccccc21)NC1CCCC1	-126.9	-8.1	2.3*	0.8	15.1
CCCS(=O)(=O)N1CCCC(C(=O)NC2CCCC(C)C2C)C1 (configuration not stated)	37.0	6.2	0.6	0.4	55.6*
CC(=O)c1c(C)cc(C)c(CSc2nc(C)cc(=O)[nH]2)c1C	26.4	/	0.7	1	-1.0

Screens deposited in PubChem BioAssay by several laboratories.
